Shown are actives, neighbours in structure and some others; about 4.8% of the full set was active somewhere.
TIM10 inh: growth inhibitors of isogenic TIM10 control yeast, primary screen, counter-screen for tim10-1 yeast inhibitor project, luminescence, uHTS; 330,000 compounds, 1.4% hits; S. cerevisiae TIM10 strain growth, BacTiter-Glo luminescence, 24 h; inhibition, % at 10 µM;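 active means inhibition of 40% or more at the single tested concentration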;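 further: wild-type TIM10 isogenic control strain grown at permissive 25 °C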
SKKanGAS inh: S. pyogenes SKKanGAS growth inhibitors in kanamycin, primary screen, streptokinase expression inhibitor project, SKKanGAS strain, BacTiter-Glo luminescence | 6 h | inhibition, % at 7.5 µM | 300,000 compounds, 1.3% hits | AID 1662, 2009;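 active means mean replicate score, as percent of positive control median, at least 50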;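 further: strain carries kanamycin resistance gene driven by streptokinase promoter and grows in 40 µg/ml kanamycin; loss of luminescence reflects streptokinase promoter inhibition or plain growth inhibition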
NALP1 inh: NALP1 inflammasome inhibitors in reconstituted yeast, colorimetric, S. cerevisiae, triplicate retest; S. cerevisiae NALP1/ASC/caspase-1 growth, X-gal OD620, 72 h; inhibition, % at 10 µM; 280,000 compounds, 0.61% hits; in the data active means inhibition mostly above about 24%, no sharp cut-off; inactive means mostly below about 32%
tim23-1 inh: growth inhibitors of tim23-1 mutant yeast, primary screen, luminescence, uHTS; S. cerevisiae tim23-1 growth, BacTiter-Glo luminescence, 24 h; inhibition, % at 20 µM; AID 463212, 2010; 330,000 compounds, 1.3% hits;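 active means growth inhibition of the mutant yeast at or above 50%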;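 further: temperature-sensitive mutant grown at 25 °C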
PfHsp90 set2: growth inhibition of PfHsp90-expressing yeast, primary screen, antimalarial PfHsp90 inhibitor project, S. cerevisiae, BacTiter-Glo luminescence, single point, set 2; inhibition, % at 9.4 µM; 310,000 compounds, 0.32% hits; BacTiter-Glo ATP, 48 h; yeast lacking PDR1 and PDR3 efflux regulators;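 active means every replicate shows inhibition above about 80%, whatever the replicate mean, limit read from the data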
tim10-1 inh: growth inhibitors of tim10-1 mutant yeast, primary screen, luminescence, uHTS | S. cerevisiae tim10-1 ts strain growth, BacTiter-Glo, 24 h | inhibition, % at 20 µM | 330,000 compounds, 2.2% hits;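 active means inhibition of at least 40%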;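 further: mutant grown at 25 °C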
TIM10 conf: growth inhibitors of wild-type TIM10 yeast, confirmation, counter-screen for tim10-1 synthetic lethality project, single concentration, luminescence, S. cerevisiae; 4,600 compounds, 63% hits; shares compounds with TIM10 inh; S. cerevisiae tim10 strain growth, BacTiter-Glo luminescence, 24 h; inhibition, % at 10 µM;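 active means inhibition of yeast growth at or above a set limit in either of two replicates at 10 µM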; further: this counterscreen used the strain with wild-type TIM10
A number is an active result.

Screening CC(C)OC(=O)c1c(NC(=O)c2ccco2)sc2c1CCCCC2 returned TIM10 inh inactive, SKKanGAS inh inactive, NALP1 inh inactive, tim23-1 inh inactive, PfHsp90 set2 inactive and tim10-1 inh inactive.
`O=C(Nc1ccc(S(=O)(=O)N2CCCCC2)cc1)c1ccccc1Cl` gave TIM10 inh 45, SKKanGAS inh inactive, NALP1 inh inactive, tim23-1 inh inactive, tim10-1 inh inactive and TIM10 conf 39.
`CCOC(=O)c1c(NC(=O)c2ccccc2)sc2c(O)c(CN(CC)CC)ccc12` gave TIM10 inh inactive, SKKanGAS inh inactive, NALP1 inh inactive, tim23-1 inh inactive and tim10-1 inh inactive.
For O=C(Nc1ccc(S(=O)(=O)N2CCCCCC2)cc1)c1ccco1 the results were TIM10 inh 48, SKKanGAS inh inactive, NALP1 inh inactive, tim23-1 inh inactive, tim10-1 inh inactive and TIM10 conf inactive.
Screening Cn1c(=O)c2c(nc(N3CCN(C(=O)c4ccco4)CC3)n2CCSc2ncccn2)n(C)c1=O returned TIM10 inh inactive, SKKanGAS inh inactive, NALP1 inh inactive, tim23-1 inh inactive, PfHsp90 set2 inactive and tim10-1 inh inactive.
For COc1ccc(CN2CCNC(=O)C2CC(=O)NC2CCCCCC2)c(C)c1C (stereo unspecified) the results were TIM10 inh inactive, SKKanGAS inh inactive, NALP1 inh inactive, tim23-1 inh inactive, PfHsp90 set2 inactive and tim10-1 inh inactive.
Screening COc1ccc(N=Nc2nc(-c3ccccc3)c(-c3ccccc3)[nH]2)cc1 returned TIM10 inh 41.4, SKKanGAS inh inactive, NALP1 inh inactive, tim23-1 inh inactive, PfHsp90 set2 inactive, tim10-1 inh inactive and TIM10 conf inactive.
Screening CC(C)C(c1nnnn1C1CCCC1)N1CCc2ccccc21 (stereo unspecified) returned TIM10 inh inactive, NALP1 inh inactive, tim23-1 inh inactive, PfHsp90 set2 inactive and tim10-1 inh inactive.
`COc1ccccc1-c1c(C)nn2c(N3CCC(C)CC3)cc(C)nc12` gave TIM10 inh 40, SKKanGAS inh inactive, tim23-1 inh inactive, PfHsp90 set2 inactive, tim10-1 inh inactive and TIM10 conf 47.
`C=CCN1C(=O)C2(NNc3ccccc3O2)c2ccccc21` (stereo unspecified) gave TIM10 inh inactive, SKKanGAS inh inactive, NALP1 inh inactive, tim23-1 inh inactive, PfHsp90 set2 inactive and tim10-1 inh inactive.
Cc1[nH]c(=S)[nH]c(=O)c1Cc1c(O)ccc2ccccc12 was read as PfHsp90 set2 inactive.
For O=C1c2ccccc2S(=O)(=O)c2cc(N3CCc4ccccc4C3)ccc21 the results were TIM10 inh 44, SKKanGAS inh inactive, tim23-1 inh inactive, tim10-1 inh inactive and TIM10 conf inactive.
COc1cc(OC)c(N2CC(C(=O)Nc3cccc(C(=O)NC4CC4)c3)CC2=O)cc1Cl (stereo unspecified) was read as TIM10 inh 82, tim23-1 inh inactive, PfHsp90 set2 inactive, tim10-1 inh inactive and TIM10 conf inactive.
Screening O=C(Oc1ccc(C(=S)N2CCOCC2)cc1Br)c1cc(Cl)ccc1Cl returned TIM10 inh 47.2, SKKanGAS inh inactive, NALP1 inh inactive, tim23-1 inh inactive, tim10-1 inh inactive and TIM10 conf inactive.
For CCN1C/C(=C/c2ccc(OC)c(O)c2)C(=O)/C(=C/c2ccc(OC)c(O)c2)C1 the results were TIM10 inh 49.6, SKKanGAS inh inactive, NALP1 inh inactive, tim23-1 inh inactive, PfHsp90 set2 inactive, tim10-1 inh inactive and TIM10 conf 44.8.
`COc1ccc(C(=O)NNC(=O)CN2CCC(n3nnc4cc(C(F)(F)F)ccc43)CC2)cc1` gave TIM10 inh inactive, SKKanGAS inh inactive, NALP1 inh inactive, tim23-1 inh inactive, PfHsp90 set2 inactive and tim10-1 inh inactive.
`Cc1cc2ncn(/N=C/c3ccc([N+](=O)[O-])o3)c2cc1C` gave TIM10 inh 56.7, SKKanGAS inh inactive, NALP1 inh inactive, tim23-1 inh inactive, PfHsp90 set2 inactive, tim10-1 inh inactive and TIM10 conf 56.0.
`CCOc1ccc(C(=O)CCC(=O)NCC(=O)OCc2ccccc2)cc1OCC` gave TIM10 inh inactive, SKKanGAS inh inactive, NALP1 inh inactive, tim23-1 inh inactive, PfHsp90 set2 inactive and tim10-1 inh inactive.
Screening Cc1ccc2occ(/C=N/NC(=O)c3ccc(Cl)cc3)c(=O)c2c1 returned TIM10 inh inactive, SKKanGAS inh inactive, NALP1 inh inactive, tim23-1 inh inactive, PfHsp90 set2 inactive and tim10-1 inh inactive.
For Cc1cc(Br)c(OCc2ccc(C(=O)N/N=C3\CC4CC=CC34)cc2)c(Br)c1 (stereo unspecified) the results were TIM10 inh 42, SKKanGAS inh 68, NALP1 inh inactive, tim23-1 inh inactive, PfHsp90 set2 inactive, tim10-1 inh inactive and TIM10 conf 44.
`O=C1/C(=C\c2ccc(O)c(O)c2)SC(=S)N1Cc1ccccc1` gave TIM10 inh 50, SKKanGAS inh inactive, NALP1 inh inactive, tim23-1 inh inactive, PfHsp90 set2 122, tim10-1 inh inactive and TIM10 conf 56.
For CSCCC(NS(=O)(=O)c1ccc(Cl)cc1)C(=O)OCC(=O)NC1CC1 (stereo unspecified) the results were TIM10 inh inactive, SKKanGAS inh inactive, NALP1 inh inactive, tim23-1 inh inactive, PfHsp90 set2 inactive and tim10-1 inh inactive.
Screening Cc1ccc(NC(=O)C/C(N)=N/OC(=O)Nc2cccc(C)c2)cc1 returned TIM10 inh 41.7, tim23-1 inh inactive, PfHsp90 set2 inactive, tim10-1 inh inactive and TIM10 conf inactive.
Screening COc1ccc(NC(=O)CSc2n[nH]c(-c3ccco3)n2)cc1 returned TIM10 inh inactive, SKKanGAS inh inactive, NALP1 inh inactive, tim23-1 inh inactive, PfHsp90 set2 inactive and tim10-1 inh inactive.
O=C(c1ccc(N2C(=O)C3CC=C(Cl)CC3C2=O)cc1)N1CCCCC1 (stereo unspecified) was read as TIM10 inh inactive, SKKanGAS inh inactive, NALP1 inh inactive, tim23-1 inh inactive, PfHsp90 set2 inactive and tim10-1 inh inactive.
For Cc1cc(-c2ccccc2)nc(N/N=C/c2ccco2)n1 the results were TIM10 inh 45, SKKanGAS inh inactive, NALP1 inh inactive, tim23-1 inh inactive, tim10-1 inh inactive and TIM10 conf 37.
